Screens: PubChem BioAssay, National Center for Advancing Translational Sciences (NCATS)
PK Bst: Pyruvate Kinase | purified pyruvate kinase, luminescence ATP production; ribose 5-phosphate activator present at AC10 | Potency, µM | 51,000 compounds, 1.2% hits | AID 361, 2006; in the data active means potency below about 11 µM; inconclusive means mostly about 12 µM to 25 µM;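 the screen sought inhibitors and activators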;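 further: scaled between full activation by ribose 5 phosphate and full inhibition by luteolin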
GBA mod: Glucocerebrosidase. Lysosomal acid glucosylceramidase (Homo sapiens), P04062. purified enzyme, resorufin glucoside fluorescence (screen aimed at inhibitors), 20 min. Potency, µM. 48,000 compounds, 1.1% hits. AID 360, 2006; in the data active means potency below about 15 µM; inconclusive means mostly about 16 µM to 33 µM;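 further: the screen sought inhibitors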
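Compounds titrated against 0.2 nM normal enzyme, 30 uM resorufin beta-D-glucopyranoside substrate, citrate/phosphate buffer with taurocholate and tween-20, pH 5.9. Reaction ran 20 min at room temperature; fluorescence (Ex 548/Em 600) gave AC50.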
UbGFP stabilizer: Ubiquitin-GFP Assay; Ubiquitin-GFP reporter cells, proteasome inhibition, GFP fluorescence; response scale: untreated = 0%, 10 µM MG-132 = 100%; Potency, µM (highest dose often 45.9 µM), without a hit: at the highest dose activation (GFP accumulation), most hits filed as activators; 67,000 tested, under 10 active; AID 526, 2006; active means well fitted activation curve with a large enough effect, not every such curve was filed as active; inconclusive means small, poorly fitted or top-dose-only effect, or another doubt; inactive means no such curve, though single readings can be large or run the other way
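U2OS cells expressing ubiquitin(G76V)-GFP, seeded overnight in 0.5% FBS medium, then treated 4 hr at 37 C across 46 uM to 2.9 nM. GFP-positive cells counted by laser cytometry (488 ex/515 em); %activity scaled between basal and 10 uM MG-132.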
USP2a inh: qHTS Assay for Inhibitors of Ubiquitin-specific Protease USP2a | Ubiquitin carboxyl-terminal hydrolase 2 (Homo sapiens), O75604 | USP2a enzymatic assay, qHTS inhibition | Potency, µM (highest dose often 38.3 µM), for the others: at the highest dose activity change, negative = inhibition, actives largely listed as inhibitors | 60,000 compounds, 0.1% hits | AID 927, 2007; further: nearly all actives have a fitted effect of over 60% in size
Target sequence (O75604 whole entry, looked up): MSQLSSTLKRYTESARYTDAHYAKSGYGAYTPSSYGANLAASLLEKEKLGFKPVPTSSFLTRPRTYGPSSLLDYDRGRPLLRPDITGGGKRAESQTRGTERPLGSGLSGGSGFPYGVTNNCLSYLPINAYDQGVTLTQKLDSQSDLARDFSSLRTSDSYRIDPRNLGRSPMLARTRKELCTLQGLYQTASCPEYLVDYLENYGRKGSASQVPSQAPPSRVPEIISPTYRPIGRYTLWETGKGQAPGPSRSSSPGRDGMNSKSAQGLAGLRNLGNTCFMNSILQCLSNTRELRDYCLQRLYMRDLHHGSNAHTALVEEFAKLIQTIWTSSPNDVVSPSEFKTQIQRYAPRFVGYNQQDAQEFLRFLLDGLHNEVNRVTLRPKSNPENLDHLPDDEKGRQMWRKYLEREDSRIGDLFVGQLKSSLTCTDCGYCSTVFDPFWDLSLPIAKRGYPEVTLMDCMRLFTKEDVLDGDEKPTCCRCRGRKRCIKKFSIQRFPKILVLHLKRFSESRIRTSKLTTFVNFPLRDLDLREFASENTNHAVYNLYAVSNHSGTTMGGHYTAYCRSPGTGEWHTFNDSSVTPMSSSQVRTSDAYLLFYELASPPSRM
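USP2 core (20nM final) preincubated 30 min RT with compound, then Ub-PLA2 20nM and NBD C6-HPC 20uM final added; buffer 20mM Tris-HCl pH 8.0, 2mM CaCl2. Fluorescence Ex 460/Em 535 read at 0 and 2.5 h; normalized to NEM.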
TSHR agonist: qHTS Assay for Agonists of the Thyroid Stimulating Hormone Receptor | Potency, µM (doses to about 57.1 µM), for inactives: at the top dose activation, most hits filed as activators | Thyrotropin receptor (Homo sapiens), P16473 | AID 926, 2007 | 73,000 compounds, 0.48% hits | HEK293-CNG-TSHR cells (CNG channel as cAMP sensor), membrane potential dye, cAMP; active means well fitted activation curve with a large enough effect in the main read-out, with a control signal flat, not every such curve was filed as active; inconclusive means small, poorly fitted or top-dose-only effect, or a change in a side signal; inactive means no such curve, though single readings can be large or run the other way; % of control where 0% means no effect;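 further: the control signal comes from parental cells without the receptor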
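HEK 293 cells stably expressing TSHR and a modified CNG channel, with CNG-only parental cells as counterscreen, were preloaded 60 min at room temperature with membrane potential dye containing 100 uM RO 20-1724. Compound exposure was 30 min, and depolarization was read as fluorescence at 590 nm.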
HEK293 cAMP cs: qHTS Assay for Agonists of the Thyroid Stimulating Hormone Receptor: Activators of Intracellular cAMP Concentrations in Parental HEK 293. parental HEK293 CNG cAMP sensor, membrane potential fluorescence. 73,000 compounds, 2.5% hits. Potency, µM (doses to about 57.1 µM), for the others: at the top dose activation, actives largely listed as activators; further: % of control where 0% means no effect; nearly all actives have a fitted effect of over 55% in size
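Parental HEK 293 cells stably expressing a cAMP-gated CNG channel were loaded with membrane potential dye containing 100 uM RO 20-1724 for 60 min. Compound added for 30 min; depolarization read as fluorescence intensity at 590 nm.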
Numbers without * were called inactive; i = inactive; ? = inconclusive; · = not tested or not shown; [ ] = another dose, or the depositor's remark. In the library only some 4.1% were active in any assay of this set; here they are far more common. Unless noted, the call rests on the fitted dose curve; in most records, active means well fitted curve in the direction sought with a large enough effect; inconclusive means small, poorly fitted or top-dose-only effect, or another doubt; inactive means no such curve, though single readings can be large; an effect the other way counts as inactive or inconclusive. Potency means the concentration at half of the fitted maximal effect.

SMILES | PK Bst | GBA mod | UbGFP stabilizer | USP2a inh | TSHR agonist | HEK293 cAMP cs
CCOC(=O)c1[nH]c(COC(=O)C2CC(=O)N(Cc3ccccc3)C2)c(C(=O)OCC)c1C (centres undefined) | >57 | >77 | 4% | 24% | ? | 25µM*
CCOC(=O)c1c(C)n(CC(O)c2ccccc2)c2ccc(O)cc12 (centres undefined) | >57 | >77 | 0% | 6% | 25µM* | -2%
CC1CCCCC1NC(=O)C1CCN(S(=O)(=O)N2CCC3(CC2)OCCO3)CC1 (centres undefined) | >57 | >77 | -3% | 5% | -3% | 3%
c1ccc(CCc2nn3c(C4COc5ccccc5O4)nnc3s2)cc1 (centres undefined) | >57 | · | -7% | 33% | ? | 16µM*
COc1cc2nc(N3CC=[N+](C(=O)c4ccco4)CC3)nc(N)c2cc1OC | · | · | -2% | 1% | -1% | -2%
O=c1cnc2cncnc2n1Cc1ccc(F)cc1 | · | · | 3% | 41% | ? | ?
O=C(Nc1cccnc1)Nc1ccccc1Cl | · | 15* | -5% | 3% | 0% | 21%
CCCCn1c(SCC(N)=O)nnc1-c1ccco1 | >57 | >77 | -6% | ? | 8% | 20%
COc1ccc(NC2c3ccccc3C(=O)N2c2cccnc2)cc1Cl (centres undefined) | · | · | -10% | · | 13% | 3%
Cc1ccccc1NS(=O)(=O)c1cccc(-c2nnc(-c3ccccc3)o2)c1 | · | · | -11% | 10% | ? | 6.3µM*
CC1CCCN(c2nc3ccsc3c(=O)s2)C1 (centres undefined) | · | >77 | -6% | -6% | ? | 25µM*
CC1CCc2cc(F)ccc2N1C(=O)c1ccc2c(c1)OCO2 (centres undefined) | >57 | >77 | 4% | 1% | 25µM* | 25%
O=C(O)CCCC(=O)OCCCCc1cccs1 | · | · | 8% | -7% | 2% | 5%
CC(C)n1c(CNC(=O)c2ccccc2)nc2ccccc21 | >57 | 8.4* | 2% | -1% | 3%[11.4 µM] | -2%
O=C(CSc1nc2ccccc2o1)Nc1nc2c(s1)CCCC2 | i | >77 | -1% | 32% | ? | 32µM*
Cc1ccccc1-c1nc(N2CCOCC2)c2ccccc2n1 | · | · | 0% | 13µM* | ? | ?
CC(C)C(c1nnnn1C1CCCC1)N1CCc2ccccc21 (centres undefined) | >57 | · | 2% | · | ? | ?
COC(=O)[C@@]1(Cc2ccccc2)[C@H]2c3cc(C(=O)N4CCCC4)n(Cc4ccccc4)c3C[C@H]2CN1C(=O)c1ccccc1 | · | · | · | · | ? | 1.3µM*
CC(C)=CCC(C)(C)C1OCCN1C(=O)Nc1ccccc1 (centres undefined) | >57 | · | 17% | 4% | 10µM* | 24%
COC(=O)[C@@H]1C[C@H]1[C@@H](NC(=O)Oc1ccc(F)cc1)c1ccccc1 | · | · | · | · | ? | 10µM*
COc1cccc(-c2cncnc2NCc2ccccc2)c1 | · | · | -5% | 4% | ? | ?
Cc1nn2c(-c3ccccc3)nnc2c2ccccc12 | i | >77 | 1% | 18% | ? | ?
O=C(Nc1ccc(Nc2ccccc2)cc1)c1ccco1 | i | 3* | -8% | 0% | -21% | -14%
O=C(O)C1(O)CC(O)C(O)C(O)C1 (centres undefined) | · | · | · | -10% | · | ·
O=C(Nc1ccc(N2CCOCC2)cc1)c1cnsn1 | 7.1* | >77 | 5% | -2% | -1% | 4%
SMILES | PK Bst | GBA mod | UbGFP stabilizer | USP2a inh | TSHR agonist | HEK293 cAMP cs
C[C@@]12CCC(=O)C=C1CC[C@H]1[C@@H]2[C@@H](O)C[C@]2(C)[C@@H]1CC[C@@]2(O)C(=O)CO | · | · | -7%[9.17 µM] | · | 1%[11.4 µM] | -3%[11.4 µM]
N=c1nc(N)nc2n1NC(c1ccc(F)cc1)=CS2 | 3.6* | >77 | 5% | 23% | -8% | -11%
N#Cc1nc(-c2ccc(OCc3ccc(Cl)cc3)cc2)oc1N1CCC(C(N)=O)CC1 | 0.078* | >77 | -4% | -4% | 4% | 6%
Cc1cc(C)nc(-n2nc(C)cc2NC(=O)CN2CCC(C)CC2)n1 | >57 | >77 | 0% | 7% | ? | ?
CCn1c(=N)n(CCOc2ccc(OC)cc2)c2ccccc21 | >57 | 6.9* | -1% | 3% | 8% | 15%
CC(=O)Nc1nc(NC(C)=O)c2[nH]c(CO)nc2n1 | · | · | 1%[9.17 µM] | · | -6%[11.4 µM] | 5%[11.4 µM]
O=C(CSc1nnnn1-c1cccc2ccccc12)N1CCOCC1 | 8* | >77 | 1% | 7% | 0% | 5%
O=c1c(-c2ccc(F)cc2)nc2cnc(N3CCOCC3)nc2n1Cc1ccc(F)cc1 | · | · | 5% | 76% | -1% | 15%
CCN(CC)c1ccc(NC(=O)Nc2cccc(C(C)=O)c2)cc1 | 9* | >77 | 2% | 38% | -31% | -13%
COc1ccc(-c2nc3cnc(Oc4cccc(Cl)c4)nc3n(C[C@H]3CCCO3)c2=O)cc1 | · | · | 0% | 144% | ? | ?
Cc1cccc(C)c1NC(=O)C[N+](C)(C)C | · | · | 0% | -6% | 17% | 4%
Cc1nc2cnc(N3CCOCC3)nc2n(C[C@H]2CCCO2)c1=O | · | · | 6% | 4% | 4% | 1%
COC(=O)[C@@]1(Cc2ccc(F)cc2)[C@H]2c3cc(C(=O)N4CCCC4)n(CCO)c3C[C@H]2CN1C(=O)c1ccccc1 | · | · | · | · | 13% | 20%
COc1ccccc1N1CCN(CCCNc2c(C)c(=O)n(C)c(=O)n2C)CC1 | · | · | -3% | -2% | 10% | 4%
CCOC(=O)c1c(C)nc2c3ccccc3ccn12 | 6.9* | >77 | -3% | 11% | 17% | 23%
C=C[C@](C)(O)CCC1C(=C)CC(OC(C)=O)C2C(C)(C)CCCC12C (some centres undefined) | · | · | · | -13% | · | ·
COc1ccccc1-c1noc(-c2ccccc2C(=O)Nc2ccccc2)n1 | >57 | >77 | 0% | 12% | ? | 25µM*
CC[C@H]1C(=O)OC[C@@H]1Cc1cncn1C | · | · | -1% | · | 19% | -1%
CCn1c(=O)c(=O)[nH]c2cc(C(=O)Nc3ccc(S(=O)(=O)N4CCCC4)cc3)ccc21 | >57 | 5.1* | -2% | 43% | 0%[11.4 µM] | 60%
Cc1ccc(-c2nc(C#N)c(N3CCCCC3)o2)cc1 | · | · | 10% | · | 20% | 10%
CCC(=O)Nc1cccc(-c2nc3ccccc3o2)c1 | · | >77 | 2% | 17% | -10% | 4%
CO[C@@H]1COC(=O)CCC[C@@H](C)[C@H](OC)COC(=O)[C@H](Cc2ccccc2)NC(=O)C/C=C\[C@H]1C | · | · | · | · | 2%[11.4 µM] | 20%[11.4 µM]
